Screens deposited in PubChem BioAssay by several laboratories.
Hits are enriched below; roughly 2.7% of the tested compounds scored in any of these assays.
FAS-TE inh: FAS thioesterase domain inhibitors, primary screen, biochemical, fluorescence intensity, uHTS; Fatty acid synthase (Homo sapiens), P49327; recombinant FAS-TE, OMFH fluorogenic substrate, fluorescence endpoint; 360,000 tested, 0.67% active; inhibition, % at 15 µM; AID 602261, 2012;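 active = compounds whose normalised, plate-corrected inhibition of enzyme fluorescence in the single-dose primary screen is 50% or more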
Neddyl block: inhibitors of cullin neddylation, primary screen, biochemical, TR-FRET, uHTS, NAE and Ubc12; NEDD8-conjugating enzyme Ubc12 (Homo sapiens) + NEDD8-activating enzyme E1 regulatory …; calls only at 25 µM; 360,000 tested, 0.58% active; AID 651699, 2012; in the data active = inhibition above about 36%
KLK7 zymogen act: proKLK7 zymogen activators, primary screen, biochemical, fluorescence intensity; purified proKLK7, EDANS-DABCYL substrate fluorescence; 100% is mature enzyme control, 0% vehicle; 370,000 tested, 0.9% active; activation, % at 7 µM;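 active = activation above the mean of all tested compounds plus 3 SD, computed per campaign excluding outliers beyond control limits, cut at about 13% in these data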
Target sequence (P49862 whole entry, looked up): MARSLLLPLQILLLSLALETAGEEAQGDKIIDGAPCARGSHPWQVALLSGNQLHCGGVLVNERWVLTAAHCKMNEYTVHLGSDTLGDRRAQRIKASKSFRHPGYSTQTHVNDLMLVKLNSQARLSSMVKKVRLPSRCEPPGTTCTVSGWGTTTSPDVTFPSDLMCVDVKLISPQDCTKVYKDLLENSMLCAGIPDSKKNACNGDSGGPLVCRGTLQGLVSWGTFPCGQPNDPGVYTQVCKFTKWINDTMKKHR
PfGluPho inh: PfG6PD enzyme inhibitors, primary screen, biochemical, fluorescence intensity, uHTS; inhibition, % at 20 µM; PfGluPho enzyme, NADPH resazurin-diaphorase fluorescence; glucose-6-phosphate dehydrogenase-6-phosphogluconolactonase (Plasmodium falciparum 3D7); 350,000 tested, 0.78% active;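 active = inhibition reaching at least a set limit at 20 µM in the primary screen, cut at about 59% in these data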
PfG6PD confirm: PfG6PD inhibitors, hit retest, confirmation, biochemical, fluorescence intensity, single concentration; recombinant PfGluPho, NADPH-diaphorase-resazurin fluorescence; shares compounds with PfGluPho inh; 2,400 tested, 34% active; inhibition, % at 20 µM; AID 504753, 2011;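 active = inhibition of at least 50% at 20 µM in any single replicate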
Diaphorase 10uM: diaphorase inhibitors and chemical oxidizers, confirmation, counter-screen for P. falciparum G6PD inhibitor project, biochemical, fluorescence intensity, 10 µM NADPH | AID 504862, 2011 | diaphorase-coupled resazurin reduction, NADPH 10 uM | 820 tested, 39% active | shares compounds with PfGluPho inh | inhibition, % at 20 µM;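 active = average inhibition reaching 50% or more with the compound at 20 µM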;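 also: resorufin red fluorescence formed as diaphorase reduces resazurin using NADPH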
Diaph ctr 30uM: diaphorase inhibitors and chemical oxidizers, confirmation, counter-screen for P. falciparum G6PD inhibitor project, biochemical, fluorescence intensity, 30 µM NADPH | shares compounds with PfGluPho inh | Diaphorase/resazurin coupled assay, resorufin fluorescence | inhibition, % at 20 µM | 820 tested, 29% active;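 active = inhibition averaging 50% or more, tested at 20 µM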
Numbers stand for hits; - = inactive; . = not tested or not shown; ! = not active in a repeat.

SMILES	FAS-TE inh	Neddyl block	KLK7 zymogen act	PfGluPho inh	PfG6PD confirm	others
Cc1ccc2nc(NC(=O)c3ccc(Cl)s3)sc2c1	-	.	-	-	.
CCN(CC)S(=O)(=O)c1cccc(C(=O)N/N=C/c2ccc(O)c(O)c2O)c1	-	-	-	66.0	71.3	Diaphorase 10uM=76.0;Diaph ctr 30uM=85.8
CCOC(=O)CSc1nnc(NC(=O)c2cccc([N+](=O)[O-])c2)s1	-	-	-	80	58	Diaphorase 10uM=51;Diaph ctr 30uM=-
O=c1c2cc(N3CCOCC3)ccc2[nH]c(=S)n1CCc1ccccc1	-	.	-	-	.
COc1ccc2c(c1O)-c1ccccc1CCN(C)C2	-	-	-	-	.
Nc1ccc(CNC(=O)OCC2c3ccccc3-c3ccccc32)cc1	-	-	-	117	74	Diaphorase 10uM=65;Diaph ctr 30uM=56
CC(=O)Nc1ccc(C(=O)Nc2ccc(S(=O)(=O)N3CCCC3)cc2)cc1	-	-	-	-	.
C=CCN(CC=C)Cc1cc(=O)oc2cc(C)cc(C)c12	-	-	-	.	.
CCN1CCN(Cc2ccc(NC(=O)c3ccc(C)c(/C=C/c4cnc(Nc5cc(N6CCNCC6)nc(C)n5)cn4)c3)cc2C(F)(F)F)CC1	-	.	.	66!	-
COC(=O)[C@]12CCCCC=C1N(Cc1ccccc1)C(=O)[C@H](CC(=O)NCCCN1CCCC1=O)C2	-	-	-	.	.
CCn1c(C)nc2cc(C(=O)N/N=C/c3ccc(O)c(O)c3O)ccc21	-	-	-	84.8	90.0	Diaphorase 10uM=86.1;Diaph ctr 30uM=89.0
O=C(COc1ccccc1)NCC(=O)N/N=C/c1cc(Br)ccc1OCc1ccccc1	-	-	-	81	-
COC(=O)c1sc(=S)n(-c2cc(F)ccc2F)c1N	-	-	-	60	-
CCN1C(=O)[C@H]2[C@@H](c3ccc(-c4ccc(OC)cc4)c(OC)c3)N[C@@](CC(C)C)(C(=O)OC)[C@H]2C1=O	-	-	-	-	.
COc1cc(/C=C2\SC(c3ccc(C)cc3)=NC2=O)ccc1O	-	-	-	64	54	Diaphorase 10uM=-;Diaph ctr 30uM=-
Cc1c(C)c2c(OCC(=O)NCC(C)C)cc3c(c2oc1=O)CCC(C)(C)O3	-	.	-	-	.
COC(=O)CCC(=O)OC1(C)C(=O)C2=CN(CCCOC(C)C)C(c3ccc(OC)cc3)=CC2=C(Br)C1=O (stereo not given)	-	-	.	82.0	-
Cc1ccc2nc(-c3cccc(N)c3)[nH]c2c1	-	.	-	62	-
O=C(Nc1sc2c(c1C(=O)O)CCCCC2)c1ccccc1	-	-	-	80	-
O=C(N[C@H](C(=O)N1CCC[C@H]1C(=O)NCCc1ccccc1Cl)C1CCCCC1)c1ccccc1	.	.	-	.	.
O=C(Nc1ncc([N+](=O)[O-])s1)c1cccc([N+](=O)[O-])c1	-	-	-	103	89	Diaphorase 10uM=77;Diaph ctr 30uM=69
COc1cccc(C2(c3cccc(OC)c3)CC2C(=O)Nc2ccccc2Cl)c1 (stereo not given)	-	-	-	88	-
COc1ccc(C2CC(=O)N3CN(c4ccc(C)c(Cl)c4)CSC3=C2C#N)cc1OC (stereo not given)	-	-	-	59	-
COC(=O)[C@]12C[C@H](CC(=O)NCc3cccs3)C(=O)N(CCc3ccc(OC)c(OC)c3)C1=C[C@H](C1CCCC1)O[C@@H]2C	.	.	-	.	.
COC(=O)CCC(=O)OC1(C)C(=O)C2=CN(CC3CC3)C(c3ccc(OC)cc3)=CC2=C(Br)C1=O (stereo not given)	-	-	.	76	-
SMILES	FAS-TE inh	Neddyl block	KLK7 zymogen act	PfGluPho inh	PfG6PD confirm	others
COC(=O)[C@]12C[C@H](CC(=O)N3CCCCC3)C(=O)N(Cc3cccc4ccccc34)C1=C[C@H](C(C)(C)C)O[C@@H]2C	.	.	-	.	.
CC(=O)c1ccc(-n2c(-c3cc(-c4ccco4)[nH]n3)n[nH]c2=S)cc1	-	-	-	-	.
CCn1c(N)c(C(=O)NCCCOC)sc1=S	-	-	-	65	-
N#Cc1ccc2c(=O)n(-c3ccccc3)sc2c1	-	-	-	123	108	Diaphorase 10uM=-;Diaph ctr 30uM=-
Cc1[nH]n(-c2ccccc2)c(=S)c1C=NCCCN=Cc1c(C)[nH]n(-c2ccccc2)c1=S	-	-	-	62	-
CC1Cc2ccccc2N1C(=O)COC(=O)c1ccc(O)cc1 (stereo not given)	-	-	-	-	.
C=CCn1c(COc2ccc(C)cc2)nnc1SCC(=O)Nc1cc(Cl)cc(Cl)c1	.	.	-	.	.
COc1ccc(C(=O)NCCN2C(=O)C3C4C=CC(C4)C3C2=O)cc1OC (stereo not given)	.	.	-	.	.
COc1cccc(C2(c3cccc(OC)c3)CC2C(=O)Nc2ccc(F)cc2)c1 (stereo not given)	-	-	-	115	57	Diaphorase 10uM=56;Diaph ctr 30uM=-
COc1ccc(-c2cn3cc(Cl)ccc3n2)cc1OC	-	.	-	133	77	Diaphorase 10uM=62;Diaph ctr 30uM=57
COC(=O)C1=C[C@@H]([C@@H](C)[C@H](OC)c2ccccc2Br)[C@@H]2OCCC[C@H]12	.	.	-	.	.
COc1ccc(Cl)cc1-c1cc(C(=O)NCc2cccc(C(F)(F)F)c2)[nH]n1	-	-	-	.	.
O=C(c1ccncc1F)N1CCC(n2nnc3ncccc32)CC1	.	.	-	.	.
Cn1ncc(Cl)c1C(=O)N/N=C/c1cccc(OC2CSC2)c1	-	-	-	109	85	Diaphorase 10uM=76;Diaph ctr 30uM=64
CCn1c(SCC(=O)Nc2ccc(C(C)C)cc2)nnc1-c1ccc(C(C)(C)C)cc1	.	.	-	.	.
CCC(C)[C@@H](C(=O)OC)N(Cc1cn(Cc2ccccc2)nn1)S(=O)(=O)c1ccccc1Br (stereo not given in full)	.	.	-	.	.
COc1ccc(-c2cn3cc(C)ccc3n2)cc1Br	-	-	-	103	54	Diaphorase 10uM=-;Diaph ctr 30uM=-
CCCCCCCCSC1=CC(=O)C(OC)=C(OC)C1=O	-	-	-	125	86	Diaphorase 10uM=67;Diaph ctr 30uM=-
O=c1c2ccccc2sn1-c1ccccc1F	-	-	-	122	109	Diaphorase 10uM=-;Diaph ctr 30uM=-
CCOC(=O)c1sc(=S)n(C)c1NC(=O)c1ccc(F)cc1	-	-	-	72.0	-
C=CCNC(=O)c1cc2c(=O)n3cccc(C)c3nc2s1	-	.	-	-	.
COc1ccccc1C=NN=C(NN=Cc1ccccc1OC)NN=Cc1ccccc1OC	-	-	-	77	-
C=CCN1C(=O)[C@@H](CC(=O)N2CCCCC2)[C@]2(C(=O)OCC)CCCCC/C=C/12	.	.	-	.	.
Cc1cccc(/C=N\NC(=O)c2sccc2-n2cccc2)c1	-	-	-	71	-
Cc1noc(C(=O)Nc2sc3c(c2C#N)CCC3)c1Cl	-	-	-	83	52	Diaphorase 10uM=-;Diaph ctr 30uM=-
SMILES	FAS-TE inh	Neddyl block	KLK7 zymogen act	PfGluPho inh	PfG6PD confirm	others
COc1cc(OC)c(C2CC(=O)N3CN(c4ccc(C)cc4)CSC3=C2C#N)cc1OC (stereo not given)	-	-	-	89	-
COc1cc(OC)cc(C(=O)NCC2CCN(C(=O)C(=O)c3cc4ccccc4o3)CC2)c1	.	.	-	.	.
Nc1c(C(=O)NCC(O)c2ccccc2)cnn1-c1ccccc1 (stereo not given)	.	.	-	.	.
Cc1cccc(CCNC(=O)c2ccc(Sc3ccccc3Cl)c([N+](=O)[O-])c2)c1	.	.	-	.	.
COc1ccc(NC(=O)Nc2cccc([N+](=O)[O-])c2)cc1Cl	-	-	-	61	-
COc1cc2c(cc1OC)C(=O)N1[C@H]3c4ccccc4OC[C@@H]3[C@H](c3ccccc3)[C@]1(C)C(=O)N2	-	-	-	-	.
Cc1nc2c(=O)[nH]c(=S)n(C)c2nc1C	-	-	-	65	-
